The values that follow come from PubChem BioAssay (Tox21).

Inconclusive results are not listed. Activity calls are given as the source filed them. The call rests on the fitted dose curve; in most records, active means well fitted cell-killing curve with a large enough effect in the repeat runs; inconclusive means weak or mixed curves, or effect the other way; inactive means no such curve, though single readings can be large or run the other way.
On the % scale 0 is the no-effect control and ±100 the full control effect.

The assay can be described thus: qHTS assay to identify small molecule antagonists of the glucocorticoid receptor (GR) signaling pathway - cell viability counter screen (AID 720693). Further: nearly all actives have a fitted effect of over 55% in size. The conditions noted are these: GR-bla HeLa viability, CellTiter-Glo luminescence, 18 h, with 5 nM dexamethasone present; series mostly up to 58.5 µM. The source says:
National Center for Advancing Translational Sciences [NCATS]
NIH Chemical Genomics Center [NCGC]
U.S. Environmental Protection Agency [EPA]
National Institutes of Environmental Health Sciences [NIEHS]
National Toxicology Program [NTP]
U.S. Food and Drug Administration [FDA]
The Glucocorticoid receptor (GR) is one of the members of the nuclear receptor family of ligand-dependent transcription factors. GR plays a critical role in carbohydrate, protein and lipid metabolisms and programmed cell death. CellSensor GR-bla HeLa cell line (Invitrogen) contains a beta-lactamase reporter gene under the control of the glucocorticoid response element stably integrated into HeLa cells, a cervical cancer cell line that expresses glucocorticoid receptor. The activation of the reporter gene under culture conditions can be detected by fluorescence intensity. This cell line has been used to screen the Tox21 10K compound library and to identify the compounds that inhibit the GR signaling. The cytotoxicity of the Tox21 compound library against the GR-bla HeLa cell line was tested in parallel by measuring the cell viability using CellTiter-Glo assay in the same wells.
Tox21 Assay Protocol Summary:
The GR-bla HeLa cells were dispensed at 1500 cells/5 ul/well in 1536-well black wall/clear bottom plates using a Multidrop Combi (ThermoFisher Scientific, Waltham, MA) dispenser. After the assay plates were incubated at a 37 C/5% CO2 incubator for 4 hours, 23 nL of compounds dissolved in DMSO, positive controls or DMSO only was transferred to the assay plate by a pintool station (Kalypsys, San Diego, CA), followed by addition of 1 uL of dexamethasone (5 nM, final concentration in the well). The plates were incubated at 37 C for 18 hours. After 1 uL of LiveBLAzerTM B/G FRET substrate was added using a Flying Reagent Dispenser (Aurora Discovery, San Diego, CA), the plates were incubated at room temperature (RT) for 2 hours, and fluorescence intensity was measured by an Envision plate reader (PerkinElmer, Shelton, CT). After measurement of bla assay, 3 ul CellTiter-Glo (Promega, Madison, WI) was added to measure the cytotoxicity and the plates were then incubated at RT for 30 min. The luminescence was measured using a ViewLux (Perkin Elmer) plate reader.
In the case of `CC1OCCC1=O` (stereo not given), the result was inactive. Same read-out and setting: under `OCC1(CO)COCOC1` stands “inactive”.

Regarding `O=C(O)CONC(=O)c1ccccc1`, the result was inactive. As to `O=C1c2ccccc2C(=O)c2cc(Cl)ccc21`, the viability change, negative = cytotoxic was -1.8% [at 7.04 µM] (inactive).

In the case of `CC(=O)C1C(=O)C=C(C)OC1=O` (stereo not given), the result was inactive. Turning to `c1ccc2cnccc2c1`, the compound was called inactive. On the same count and under the same terms, under `CC(=O)OCC(=O)Nc1cc(C#N)cc(NC(=O)COC(C)=O)c1Cl` stands “inactive”; under `O=C(O)CNC(=O)CNC(=O)CNC(=O)CSC(=O)c1ccccc1`, “inactive”. Still for that read-out and setting: under `CN1CCOC(c2ccccc2)c2ccccc2C1` (stereo not given) stands “inactive”; under `N[C@@H](CSCCCO)C(=O)O`, “inactive”; under `CC1=C(C(=O)O)N2C(=O)[C@@H](NC(=O)[C@H](N)C3=CCC=CC3)[C@H]2SC1`, “inactive”.

On to `N#Cc1cscn1`, for which the compound was called inactive. The same measure, in the same setting: the result for `OC1OCCOC1O` (stereo not given) reads “inactive”. For the compound `CCCCCCCCCCOC(C)=O`, the compound was called inactive. On the same count and under the same terms, under `C=C(C)C1CC=C(C)C(=O)C1` (stereo not given) stands “inactive”.

Regarding `C=CCCCC`, the outcome was inactive. Consider `CCCCCCCCCCCCCCCCCC#N`, for which the outcome was inactive. On the same count and under the same terms, under `C/C=C(\C)C(=O)OCCc1ccccc1` stands “inactive”; under `O=C1CCCCO1`, “inactive”.

With `Fc1ccccc1`, the outcome was inactive. Same read-out and setting: under `CCC(=O)c1c(O)cc(O)cc1O` stands “inactive”; under `CC(O)COC(C)(C)C` (stereo not given), “inactive”. Regarding `CC1(C)O[C@H]2CC(=O)OC[C@]23[C@H]2CC[C@@]4(C)[C@H](c5ccoc5)OC(=O)[C@H]5O[C@]54[C@]2(C)C(=O)C[C@@H]13`, the compound was called inactive. The same measure, in the same setting: under `COc1ccc2c(c1)c1c3n2CCN(C)C3=NCC1` stands “inactive”; under `COC(=O)c1cc(Cl)cc(Cl)c1`, “inactive”.

For `CC1(C)[C@H]2CC[C@](C)(C2)[C@H]1O`, the compound was called inactive. Still for that read-out and setting: the result for `C=C(C)[C@@H]1CC=C(C)C(=O)C1` reads “inactive”; that for `O=C(CCCCC(=O)Nc1c(I)cc(I)c(C(=O)O)c1I)Nc1c(I)cc(I)c(C(=O)O)c1I`, “inactive”.

For the compound `Cc1c(N)cccc1Cl`, the call was inactive. In the case of `NCC1(Cc2noc(=O)[nH]2)CCCCC1`, the call was inactive. In the case of `CCCC(=O)Nc1ccc(OCC(O)CNC(C)C)c(C(C)=O)c1` (stereo not given), the result was inactive. On to `CCC/C=C(\C=O)CC`, for which the compound was called inactive. With `O=C(O)CCCCCC(=O)O`, the compound was classed as inactive. Same read-out and setting: under `C[C@]12CCC(=O)C=C1CC[C@H]1[C@@H]3CC[C@](O)(C(=O)CO)[C@@]3(C)C[C@H](O)[C@@]12F` stands “inactive”; under `COC(=O)c1cccc(Cl)c1`, “inactive”; under `OCC(O)CN1CCN(c2ccccc2)CC1` (stereo not given), “inactive”. On the same count and under the same terms, the result for `OC[C@H]1O[C@@H](O[C@@H]2[C@@H](CO)O[C@](O)(CO)[C@H]2O)[C@H](O)[C@@H](O)[C@H]1O` reads “inactive”; that for `CC(C)c1ccc(C=O)cc1`, “inactive”; that for `COP(=O)(O)OP(=O)(O)OC`, “inactive”. Same read-out and setting: the result for `CC(O)CC(C)O` (stereo not given) reads “inactive”.
